The record followed here is PubChem BioAssay (NCI).

This is part of a sample that, as a whole, favours compounds with a hit. Of some 83,000 tested, about 20% had one in any assay.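 Assay: single dose, 48 h. Readout: percent growth (0 = no net growth; negative = cell death). Active: <10.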 Values without a mark were called inactive. Calls of active or inactive are those of the source.

Among the test systems are SK-MEL-2 melanoma; EKVX NSCLC; SN12C renal; UO-31 renal; TK-10 renal; ACHN renal; CAKI-1 renal; A498 renal; CCRF-CEM leukemia; MOLT-4 leukemia.
What all share (assay): NCI-60 one-dose screen, 48 h (100 = growth as untreated, 0 = no growth, -100 = all killed)
Holding throughout (settings): 10 µM unless noted

As to `Cc1nc2ncccc2nc1Nc1ccc(S(=O)(=O)Nc2ccccn2)cc1`, the growth with SK-MEL-2 melanoma was 104%; in the experiment with EKVX NSCLC it was 98%; in the experiment with SN12C renal it was 93.7%; with UO-31 renal it was 61.5%; in the experiment with TK-10 renal it was 106%; in the experiment on ACHN renal it was 95.2%. Besides, the growth was 82.6% in the experiment on CAKI-1 renal, 104% in the experiment with A498 renal, 107% in the experiment with CCRF-CEM leukemia and 91.9% with MOLT-4 leukemia.

As to `C=C1CCC2C(C)(CO)C(O)CCC2(C)C1C/C=C1/C(=O)OCC1Oc1ccccc1C` (stereo not given), the growth in the experiment on SK-MEL-2 melanoma is 87.5%; in the experiment with EKVX NSCLC, 101%; in the experiment with SN12C renal, 85.9%; with UO-31 renal, 93%; with TK-10 renal, 136%; with ACHN renal it was 91.6%. Besides, the growth in the experiment on CAKI-1 renal is 95.8%; in the experiment on A498 renal it was 108%; in the experiment on CCRF-CEM leukemia it was 20.3%; with MOLT-4 leukemia it was 92.5%.

Take `O=C(/C=C\c1cccc([N+](=O)[O-])c1)/C=C/c1cccc([N+](=O)[O-])c1`: the growth in the experiment with SK-MEL-2 melanoma is -38.1% (active); in the experiment on EKVX NSCLC, 107%; in the experiment with SN12C renal, 98.1%; with UO-31 renal, 71.1%; with TK-10 renal, 89.9%; in the experiment with ACHN renal, 89.6%. Further, the growth with CAKI-1 renal was 94.2%; in the experiment on A498 renal, 90.4%; in the experiment with CCRF-CEM leukemia it was 74.4%; in the experiment with MOLT-4 leukemia, 94.3%.

For the molecule `Cc1ccc2nc(Cl)cc(=O)n2c1`, the growth is 107% in the experiment on SK-MEL-2 melanoma; 114% with EKVX NSCLC; 101% with SN12C renal; 84.3% with UO-31 renal; 109% in the experiment on TK-10 renal; 99.1% in the experiment on ACHN renal. Besides, the growth with CAKI-1 renal was 111%; with A498 renal, 107%; with CCRF-CEM leukemia it was 94.4%; in the experiment with MOLT-4 leukemia, 106%.

On to `COc1ccc(-c2cc(-c3ccccc3)nc(SCCCC(=O)NO)n2)cc1OC`, for which the growth in the experiment with SK-MEL-2 melanoma was -1.51% (active); with EKVX NSCLC it was 8.24% (active); with SN12C renal, 13.8%; in the experiment on UO-31 renal it was -39.6% (active); with TK-10 renal, 4.89% (active); with ACHN renal it was -0.775% (active). For the same molecule, the growth was -37.9% (active) with CAKI-1 renal, -24.9% (active) in the experiment with A498 renal, 6.42% (active) in the experiment on CCRF-CEM leukemia and 2.96% (active) with MOLT-4 leukemia.

Turning to `Cc1cc(N/N=C/c2nc(-c3ccccc3)oc2C)c2cc(Cl)ccc2n1`, the growth in the experiment with SK-MEL-2 melanoma is 110%; in the experiment on EKVX NSCLC, -59.4% (active); in the experiment with SN12C renal, -84.9% (active); in the experiment on UO-31 renal it was -99.2% (active); in the experiment on TK-10 renal it was -76.3% (active); in the experiment with ACHN renal, -80.1% (active). The growth in the experiment with CAKI-1 renal was 14.4%; in the experiment on A498 renal it was 68.4%; in the experiment on CCRF-CEM leukemia it was -34.6% (active); in the experiment on MOLT-4 leukemia, -39.2% (active).

Take `COc1ccc(C2C(C#N)=C(N)Oc3c2ccc2ccccc32)cc1` (stereo not given): the growth with SK-MEL-2 melanoma was 24.8%; with EKVX NSCLC, 73.8%; with SN12C renal, 51.5%; with UO-31 renal, 38.8%; in the experiment on TK-10 renal, 81%; with ACHN renal, 52.5%. In addition, the growth with CAKI-1 renal was 30.8%; in the experiment on A498 renal it was 0% (active); with CCRF-CEM leukemia, 24.2%; in the experiment on MOLT-4 leukemia, 31.7%.

Take `N/C(=N\S(=O)(=O)c1ccccc1)Nc1nc2ccccc2s1`: the growth was 93.1% with SK-MEL-2 melanoma; 86.9% with EKVX NSCLC; 86.1% in the experiment on SN12C renal; 74.2% in the experiment with UO-31 renal; 108% with TK-10 renal; 94.7% in the experiment with ACHN renal. For the same molecule, the growth was 89.3% with CAKI-1 renal, 118% in the experiment with A498 renal, 109% with CCRF-CEM leukemia and 99.4% in the experiment on MOLT-4 leukemia.

On to `Nc1cccc(-c2nc3sccn3c2-c2ccnc(NCCCNS(=O)(=O)c3cccc4ccccc34)n2)c1`, for which the growth in the experiment on SK-MEL-2 melanoma was 36.3%; in the experiment with EKVX NSCLC, 56.7%; in the experiment on SN12C renal, 39.3%; with UO-31 renal it was 21.5%; in the experiment on TK-10 renal, 76.5%; with ACHN renal it was 31.6%. In addition, the growth in the experiment on CAKI-1 renal is 34.9%; in the experiment with A498 renal, 29.8%; with CCRF-CEM leukemia, 16.1%; in the experiment on MOLT-4 leukemia, 10.3%.

In the case of `COc1cc(NC(N)=NCCC(C)(C)c2ccc(C(F)(F)F)cc2)ncc1C#N`, the growth in the experiment on SK-MEL-2 melanoma is 48.8%; in the experiment with EKVX NSCLC, 24.8%; with SN12C renal, 27.4%; with UO-31 renal, 4.93% (active); in the experiment on TK-10 renal it was 13.8%; in the experiment with ACHN renal, 45.1%. In addition, the growth in the experiment on CAKI-1 renal is 40.8%; with A498 renal it was 48.1%; with CCRF-CEM leukemia it was 24.6%; in the experiment on MOLT-4 leukemia, -10.7% (active).

On to `N=C(N)c1ccc(-c2ccc(-c3ccc(-c4cccs4)s3)s2)cc1`, for which the growth in the experiment with SK-MEL-2 melanoma was 108%; in the experiment with EKVX NSCLC it was 90.1%; in the experiment on SN12C renal it was 93.7%; in the experiment with UO-31 renal, 93%; in the experiment on TK-10 renal, 95.3%; in the experiment with ACHN renal, 102%. In addition, the growth in the experiment on CAKI-1 renal was 106%; in the experiment with A498 renal, 20.6%; in the experiment with CCRF-CEM leukemia, -47.8% (active); in the experiment on MOLT-4 leukemia it was 98%.

For the molecule `CCCCCCCCN(CCCCCCCC)CCCCCCNc1cc(OC)cc2cccnc12`, the growth is 105% in the experiment with SK-MEL-2 melanoma; 87.4% with EKVX NSCLC; 63.4% in the experiment with SN12C renal; 55.2% in the experiment with UO-31 renal; 118% with TK-10 renal; 91.4% in the experiment on ACHN renal. Besides, the growth in the experiment with CAKI-1 renal is 72%; in the experiment on A498 renal, 110%; with CCRF-CEM leukemia it was -59% (active); in the experiment on MOLT-4 leukemia, 50%.

As for `N#Cc1c(Nc2ccccc2)nc2n(c1=O)-c1ccccc1Sc1ccccc1-2`, the growth in the experiment with SK-MEL-2 melanoma is 86.9%; in the experiment with EKVX NSCLC it was 73%; in the experiment with SN12C renal, 77.7%; with UO-31 renal, 53.4%; in the experiment with TK-10 renal it was 105%; in the experiment with ACHN renal, 68.3%. Further, the growth in the experiment on CAKI-1 renal is 70.8%; with A498 renal, 90.2%; in the experiment with CCRF-CEM leukemia, 63.4%; with MOLT-4 leukemia, 51.9%.

`COc1ccc(Cn2cc3c(c2-c2cc(OC)c(OC)c(OC)c2)CCc2cnoc2-3)cc1`: the growth in the experiment with SK-MEL-2 melanoma is 42.8%; in the experiment on EKVX NSCLC, 34.8%; in the experiment on SN12C renal, 34.6%; with UO-31 renal it was 30.4%; in the experiment with TK-10 renal, 73.8%; with ACHN renal it was 33.1%. Besides, the growth in the experiment with CAKI-1 renal is 21.2%; in the experiment on A498 renal it was 3.83% (active); in the experiment with CCRF-CEM leukemia, 12.9%; in the experiment on MOLT-4 leukemia it was 23.3%.
